From the supplement of paper PMC12340641
Where a name gives a salt, the structure may show the parent alone.

target: IKZF1 (dCK*-IKZF1 fusion in HEK293FT) (UniProt Q13422); test: inhibition of IKZF1 HTRF signal (DMSO = 0%, pomalidomide 10 uM = 100%); higher = lower IKZF1 protein level; settings: compound concentration: 5 uM, overnight (~20 h)
Outline: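 For percent inhibition of IKZF1 signal, each plate was normalised to vehicle and to a reference degrader. Cells were HEK293FT stably expressing an IKZF1 fusion, plated at 2000/well in 384-well format and treated overnight at 37 °C with 5 μM compound, one well each. Lysates were probed overnight with a commercial HTRF total-IKZF1 antibody kit, with the 665/620 nm ratio background-subtracted and vehicle and degrader fixed at 0% and 100%.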

Sequence of IKZF1 (dCK*-IKZF1 fusion in HEK293FT) (Q13422 whole entry, looked up, the tested form may be a part): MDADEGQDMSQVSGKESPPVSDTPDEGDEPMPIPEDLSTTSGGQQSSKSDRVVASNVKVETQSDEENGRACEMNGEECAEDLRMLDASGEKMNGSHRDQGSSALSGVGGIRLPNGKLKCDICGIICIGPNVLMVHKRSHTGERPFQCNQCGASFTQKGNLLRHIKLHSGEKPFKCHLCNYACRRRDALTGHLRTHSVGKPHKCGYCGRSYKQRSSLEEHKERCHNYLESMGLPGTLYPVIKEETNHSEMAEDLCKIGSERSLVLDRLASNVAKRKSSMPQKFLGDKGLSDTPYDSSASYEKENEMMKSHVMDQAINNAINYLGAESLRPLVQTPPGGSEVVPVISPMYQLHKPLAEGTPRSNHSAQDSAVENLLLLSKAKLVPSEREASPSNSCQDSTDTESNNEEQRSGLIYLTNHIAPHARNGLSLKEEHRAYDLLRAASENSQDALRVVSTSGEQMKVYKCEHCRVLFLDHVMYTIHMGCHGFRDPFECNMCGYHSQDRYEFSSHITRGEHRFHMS

Going from `C[C@H]1O[C@@H](n2cc(F)c(=O)[nH]c2=O)[C@H](O)[C@@H]1O` to `CCCCNC(=O)NS(=O)(=O)c1ccc(C)cc1`, the “inhibition of IKZF1 HTRF signal” value falls from -24.1% to -29.8%.

Compared with `CC(C)(N)c1nc(-c2ccc(OC(F)(F)F)cc2)c[nH]1`, `Cc1ccnc(NS(=O)(=O)c2ccc(N)cc2)n1` is lower in “inhibition of IKZF1 HTRF signal” value: -29.8% for the first, -32.2% for the second.

First: NC(=O)C(c1ccccc1)(c1ccc(F)cc1)c1ccc(F)cc1 [Senicapoc]
Second: Nc1ccc2cc3ccc(N)cc3nc2c1
The “inhibition of IKZF1 HTRF signal” value of the first is lower: -28.5% for the first, 62.9% for the second.

Going from `CCCCCCCCN=c1ccn(CCCCCCCCCCn2ccc(=NCCCCCCCC)cc2)cc1` [Octenidine Dihydrochloride] to `CCOC(=O)c1ccc(N)cc1`, the “inhibition of IKZF1 HTRF signal” value falls from 64.7% to 16.4%.

tested on: HEK293FT dCK*-only; test: relative growth in counter assay (no AraC = 100%, AraC + DMSO = 0%); higher = more growth rescue independent of IKZF1; settings: compound concentration: 5 uM; AraC concentration: 0.3 uM; overnight pretreatment + 4 days AraC
Outline: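 HEK293FT cells carrying only an engineered kinase construct were plated at 300 per well (384-well) and given 5 μM compound 2 h later. Following overnight at 37 °C, a nucleoside suicide substrate (0.3 μM) plus medium was added for 4 days. Hoechst 33342-stained nuclei were imaged and counted on day 5, with 100% assigned to wells without suicide substrate and 0% to substrate plus vehicle on each plate.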

First: Clc1ccc(C(Cn2ccnc2)OCc2c(Cl)cccc2Cl)c(Cl)c1 (stereo unspecified) [Isoconazole nitrate (Travogen)]
Second: COc1cc(NC(=O)c2ccc(-c3ccc(Cl)cc3)o2)cc(OC)c1
The “relative growth in counter assay” value of the first is lower: 0.7% for the first, 14.9% for the second.

Compared with `CC[C@]1(O)C[C@H]2CN(CCc3c([nH]c4ccccc34)[C@@](C(=O)OC)(c3cc4c(cc3OC)N(C=O)[C@H]3[C@@](O)(C(=O)OC)[C@H](OC(C)=O)[C@]5(CC)C=CCN6CC[C@]43[C@@H]65)C2)C1` [Vincristine Sulfate], `COc1cccc2c1C(=O)c1c(O)c3c(c(O)c1C2=O)C[C@@](O)(/C(CO)=N/NC(=O)CCCCCN1C(=O)C=CC1=O)C[C@@H]3O[C@H]1C[C@H](N)[C@H](O)[C@H](C)O1` [Aldoxorubicin] is lower in “relative growth in counter assay” value: -33.5% for the first, -35.5% for the second.

First: CN1CCN(Cc2ccc(-c3cnc4[nH]cc(-c5ccc6[nH]ccc6c5)c4c3)cc2)CC1
Second: COc1ccc(NC(=O)c2ccc(-c3ccc(-c4noc(C)n4)cc3C)cc2)cc1N1CCN(C)CC1
The “relative growth in counter assay” value of the first is lower: -34.1% for the first, -19.7% for the second.

Compared with `COc1cccc2c(O)c3c(O)c4c(c(O)c3c(O)c12)=C(O[C@H]1C[C@H](N)[C@H](O)[C@H](C)O1)C[C@](O)(C(=O)CO)C=4` [Doxorubicin HCl], `CC(=O)[C@@]1(O)C=C(O[C@H]2C[C@H](N)[C@H](O)[C@H](C)O2)c2c(c(O)c3c(O)c4ccccc4c(O)c3c2O)C1` [Idarubicin HCl] is higher in “relative growth in counter assay” value: -34.4% for the first, -34.3% for the second.

Going from `CCCCC(=O)OCC(=O)[C@]1(O)Cc2c(O)c3c(c(O)c2[C@@H](O[C@H]2C[C@H](NC(=O)C(F)(F)F)[C@H](O)[C@H](C)O2)C1)C(=O)c1c(OC)cccc1C3=O` [Valrubicin] to `CC(=O)[C@]1(O)Cc2c(O)c3c(c(O)c2[C@@H](O[C@H]2C[C@H](N)[C@H](O)[C@H](C)O2)C1)C(=O)c1ccccc1C3=O` [Idarubicin HCl], the “relative growth in counter assay” value rises from -34.4% to -34.2%.

Going from `Oc1c(I)cc(I)c2cccnc12` to `O=[N+]([O-])c1ccc(O)c2ncccc12`, the “relative growth in counter assay” value falls from -11.2% to -14.6%.

Going from `CN(C)C(=O)C(CCN1CCC(O)(c2ccc(Cl)cc2)CC1)(c1ccccc1)c1ccccc1` to `NC(=O)C(c1ccccc1)(c1ccc(F)cc1)c1ccc(F)cc1` [Senicapoc], the “relative growth in counter assay” value rises from 0.63% to 2.14%.

Going from `O=C(Nc1cccc(C(F)(F)F)c1)Nc1ccc(Br)cc1-c1nnn[nH]1` to `FC(F)(F)c1cc(NC(=S)Nc2ccc(Br)cc2-c2nnn[nH]2)cc(C(F)(F)F)c1`, the “relative growth in counter assay” value falls from -0.22% to -37.2%.

First: COc1ccc(-c2ccc3c(N4CCOC[C@@H]4C)nc(N4CCOC[C@@H]4C)nc3n2)cc1CO
Second: COc1ccc(C2CC(c3c(O)cc(C)oc3=O)=NCCS2)c(OC)c1 (stereo unspecified)
The “relative growth in counter assay” value of the first is lower: -33.9% for the first, -32.5% for the second.

First: NC(=O)N1c2ccccc2CC(O)c2ccccc21 (stereo unspecified) [licarbazepine]
Second: O=C(Nc1ccc2[nH]ccc2c1)c1ccccc1
The “relative growth in counter assay” value of the first is higher: -2.99% for the first, -3.62% for the second.

First: CCC(=O)O[C@@H]1CC(=O)O[C@H](C)C/C=C/C=C/[C@H](OC(C)=O)[C@H](C)C[C@H](CC=O)[C@H](O[C@@H]2O[C@H](C)[C@@H](O[C@H]3C[C@@](C)(OC(C)=O)[C@@H](OC(=O)CC)[C@H](C)O3)[C@H](N(C)C)[C@H]2O)[C@H]1OC [Midecamycin Acetate]
Second: C=C1CCC2[C@](C)(CO)[C@H](O)CC[C@@]2(C)[C@@H]1C/C=C1/C(=O)OC[C@H]1O (stereo partly specified) [Andrographolide]
The “relative growth in counter assay” value of the first is higher: 2.69% for the first, -20.8% for the second.

First: Nc1ccc(S(=O)(=O)Nc2cnc3ccccc3n2)cc1
Second: Cc1ccnc(NS(=O)(=O)c2ccc(N)cc2)n1
The “relative growth in counter assay” value of the first is lower: -4.7% for the first, 1.25% for the second.

Going from `CCc1ccc(OCc2ccccc2C(=O)Nc2ccc3nc(C)cc(N)c3c2)cc1` to `O=C1N(c2ccccc2)c2ccccc2C1(Cc1ccncc1)Cc1ccncc1` [linopirdine], the “relative growth in counter assay” value rises from -34.6% to -2.22%.

First: CNCCC(Oc1ccc(C(F)(F)F)cc1)c1ccccc1 (stereo unspecified) [Fluoxetine HCl]
Second: CC(C)(N)c1nc(-c2ccc(OC(F)(F)F)cc2)c[nH]1
The “relative growth in counter assay” value of the first is lower: -5.41% for the first, 5.76% for the second.

Compared with `Cc1nnsc1C(=O)Nc1ccc(-n2nc(C(F)(F)F)cc2C(F)(F)F)cc1`, `CCCCNC(=O)NS(=O)(=O)c1ccc(C)cc1` is lower in “relative growth in counter assay” value: 3.65% for the first, 0.26% for the second.

First: Cc1ccc(S(=O)(=O)c2ccc([N+](=O)[O-])o2)cc1
Second: CCOC(=O)c1ccc(N)cc1
The “relative growth in counter assay” value of the first is lower: -34% for the first, -10.5% for the second.

Compared with `Oc1cc(O)cc(/C=C/c2ccc(O)c(O)c2)c1` [piceatannol], `Nc1ccc2cc3ccc(N)cc3nc2c1` is lower in “relative growth in counter assay” value: -9.71% for the first, -35.1% for the second.

Compared with `Cc1ncsc1-c1ccc(CNC(=O)[C@@H]2C[C@@H](O)CN2C(=O)[C@@H](NC(=O)COCCOCCOc2ccc(-c3ccc4ncnc(Nc5ccc(OCc6cccc(F)c6)c(Cl)c5)c4c3)cc2)C(C)(C)C)cc1`, `CCCCCCCCNC(C)C(O)c1ccc(SC(C)C)cc1` (stereo unspecified) is lower in “relative growth in counter assay” value: 49.6% for the first, 7.28% for the second.

First: C[C@H]1O[C@@H](n2cc(F)c(=O)[nH]c2=O)[C@H](O)[C@@H]1O
Second: CCCCCCCCN=c1ccn(CCCCCCCCCCn2ccc(=NCCCCCCCC)cc2)cc1 [Octenidine Dihydrochloride]
The “relative growth in counter assay” value of the first is higher: -10.6% for the first, -35.3% for the second.
